# Inconclusive results are not listed. Entries that show only a call come without a potency. Activity calls are given as the source filed them. Calls come from the whole dose curve; as a rule, active = well fitted curve in the direction sought with a large enough effect; inconclusive = small, poorly fitted or top-dose-only effect, or another doubt; inactive = no such curve, though single readings can be large; an effect the other way counts as inactive or inconclusive.
# Experiments:
# [1] = molecular target: Aldehyde dehydrogenase, mitochondrial (Homo sapiens) (UniProt P05091); experiment: qHTS for Inhibitors of the Aldehyde Dehydrogenase Family (ALDH2) Primary screen (AID 2061308); note: nearly all actives have a fitted effect of over 55% in size
# [2] = molecular target: Retinaldehyde dehydrogenase 3 (Homo sapiens) (UniProt P47895); experiment: qHTS for Inhibitors of the Aldehyde Dehydrogenase Family (ALDH1A3) Primary screen (AID 2061315)
SMILES,Potency [1],Potency [2]
O=C1CCc2cc(S(=O)(=O)Nc3ccccc3F)ccc2N1,inactive,inactive
CCOc1ccc(C(C)CNC(=O)c2cc3sccc3n2Cc2ccccc2)cc1OCC (configuration not stated),inactive,inactive
Oc1cccc2cc(CNc3ccccc3F)cnc12,inactive,inactive
Cc1ccc(OCCn2c(CCNC(=O)c3ccccc3F)nc3ccccc32)cc1,inactive,inactive
Cc1ccc(OCCn2c(CCNC(=O)c3ccc(C#N)cc3)nc3ccccc32)cc1,inactive,inactive
COc1ccc(-c2ccc3ncnc(NCC4CCCO4)c3c2)cc1OC (configuration not stated),inactive,inactive
CC(C)c1ccccc1SC1=NS(=O)(=O)c2ccccc21,inactive,inactive
N#Cc1ccc(C(=O)NCC(=O)OC(C(=O)Nc2cc(C(F)(F)F)ccc2Cl)c2ccccc2)cc1 (configuration not stated),inactive,inactive
Cc1nc(CN(C)c2ncnc3ccc(-c4ccc5c(c4)OCO5)cc23)cs1,inactive,inactive
Nc1ccc(Cl)cc1C(=O)c1ccc[nH]1,inactive,inactive
Clc1cccc(CSc2nc3ncc(Br)cc3[nH]2)c1,inactive,inactive
Cc1cc(C)nc(NC(=S)N2CCN(c3cc(Cl)c(Cl)c(Cl)c3)CC2)c1,inactive,inactive
Fc1ccc(-c2nc(-c3ccncc3)nc3ccccc23)cc1F,inactive,inactive
Cc1ccc(OCCn2c(CCNC(=O)Cc3cccc4ccccc34)nc3ccccc32)cc1,inactive,inactive
Cc1cccc(Nc2nc(NCCO)nc(N3CCCC3)n2)c1,inactive,inactive
N#Cc1nc(NCC(F)F)c2ncn(-c3cc(F)cc(F)c3)c2n1,inactive,inactive
COc1cccc(-c2nnc3n2N=C(c2c(OC)cccc2OC)CS3)c1OC,inactive,inactive
COc1ccc(Oc2c(Cl)cnn(-c3cc(C)cc(C)c3)c2=O)cc1,inactive,inactive
CSc1ccc(CNc2ncnc3ccc(-c4c(C)noc4C)cc23)cc1,inactive,inactive
Cc1ccc(-c2cc(C(=O)Nc3nc4ccccc4s3)c3ccccc3n2)cc1C,inactive,inactive
CC(C)(C)NS(=O)(=O)c1cccc(-c2nnc(SCC(=O)Nc3ccc(C(=O)O)cc3)n2-c2ccc(F)cc2)c1,inactive,inactive
Nc1ccc(-c2nnc(NC(=O)Nc3ccc(Cl)c(Cl)c3)s2)cc1,inactive,inactive

SMILES,Potency [1],Potency [2]
CCN(CC)CCCn1c(-c2ccccc2)nc2c(N3CCOCC3)nc(C)nc21,inactive,inactive
O=C(Nc1nc(-c2ccccc2)cs1)c1ccncc1NS(=O)(=O)c1cccc(Cl)c1,inactive,inactive
Fc1cc(Nc2nc(-c3ccncc3)nc3ccccc23)ccc1-c1cc(F)c(F)c(F)c1,inactive,inactive
CC(=O)N1CCCc2cc(S(=O)(=O)Nc3ccc(C)c(C)c3)ccc21,inactive,inactive
N#Cc1ccc(-c2nc(NCc3ccc(-c4ccnc(C(F)(F)F)c4)cc3)c3ccccc3n2)cc1,inactive,inactive
CCCn1c(-c2ccc(F)cc2)nc2c(NCCCCN3CCCC3)nc(C)nc21,inactive,inactive
Cc1cc2c(s1)c1cnn(Cc3c(Cl)cccc3Cl)c(=O)c1n2C,inactive,inactive
O=C(Cc1nnc(-c2cc3ccccc3[nH]2)o1)Nc1cc(C(F)(F)F)ccc1Cl,inactive,inactive
COc1ccccc1/C=C/C(=O)NCCc1nc2ccccc2n1CCOc1ccc(C)cc1,inactive,inactive
Cc1cc2c(s1)c1cnn(Cc3ccccc3)c(=O)c1n2C,inactive,inactive
COc1ccc(CN2C(=O)c3ccccc3NC2c2ccc(OC)c(COc3c(C)cc(NC(C)=O)cc3C)c2)cc1 (configuration not stated),inactive,inactive
COC1C=C([C@@H]2CC=C3[C@@]4(C)C(CC[C@]32C)[C@@]2(C)C=CC(=O)C(C)(C)C2C[C@H]4OC(C)=O)C(=O)O1 (some centres not stated),inactive,inactive
O=C(c1ccccc1O)N(Cc1cccs1)Cc1cccs1,inactive,inactive
COc1ccc(OC)c(-c2nnc3n2N=C(c2ccc(OC)c(OC)c2)CS3)c1,inactive,inactive
C/C=C/C(=O)OC1/C=C/C(O)C(OC(C)=O)CCC(=O)OC1C (configuration not stated),inactive,inactive
CC1(C)CC[C@]2(C(=O)OC3OC(CO)C(O)C(O)C3O)CC[C@]3(C)C(=CCC4[C@@]5(C)CC[C@H](OC6OC(C(=O)O)C(O)C(O)C6O)C(CO)(CO)C5CC[C@]43C)[C@@H]2C1 (some centres not stated),inactive,inactive
COc1cc(-c2ccc3ncnc(NCC4CCCO4)c3c2)cc(OC)c1OC (configuration not stated),inactive,inactive
Nc1ncc(S(=O)(=O)N2CCOCC2)s1,inactive,inactive
CCCn1c(-c2ccc(F)cc2)nc2c(N3CCN(CCC(=O)OCC)CC3)nc(C)nc21,inactive,inactive
CCCn1c(-c2ccc(F)cc2)nc2c(NCCN(CC)CC)nc(C)nc21,inactive,inactive
COc1ccc(C(=O)N(Cc2ccccc2)Cc2ccccc2)c(O)c1,inactive,inactive
Cc1ccc(-c2cc(C(=O)NC3CCCCC3)c3ccccc3n2)cc1C,inactive,inactive

SMILES,Potency [1],Potency [2]
COc1cc2c(s1)c1cnn(Cc3ccccc3F)c(=O)c1n2C,inactive,inactive
Nc1nc(NCc2ccc(-c3ccnc(C(F)(F)F)c3)cc2)c2ccccc2n1,inactive,inactive
Cc1ccc(OCCn2c(CCNC(=O)c3ccc(Br)cc3)nc3ccccc32)cc1,inactive,inactive
COc1ccc(/C=C2/C(=O)Nc3ccccc32)cc1O,inactive,inactive
Cc1cc(C)nc(NC(=S)N2CCN(c3ncccc3C(F)(F)F)CC2)c1,inactive,inactive
Cc1cc(NS(=O)(=O)c2ccc3c(c2)CCC(=O)N3)ccc1F,inactive,inactive
COc1ccc(COc2ccc(-c3nc4ccccc4[nH]3)cc2)cc1OC,inactive,inactive
COC(=O)c1ccc2nc(NC3=NC(c4[nH]ncc4Cl)C4=C(CCCC4=O)N3)oc2c1 (configuration not stated),inactive,inactive
COc1cc(O)c(C(CC(=O)N2CCCC(C#N)C2)c2ccc3c(c2)OCO3)c(OC)c1 (configuration not stated),inactive,inactive
O=[N+]([O-])c1cccc(S(=O)(=O)N2CCN(S(=O)(=O)c3ccc4c(c3)OCCO4)CC2)c1,inactive,inactive
Cc1nnc(-c2cnn(C)c2)n1CCCn1ccnc1,inactive,inactive
CCOC(=O)c1ccc(O)c2ncc(NCC3CCCN(CCc4ccccc4)C3)cc12 (configuration not stated),inactive,inactive
COCCN(CCOC)c1nc(C)nc2c1nc(-c1ccccc1)n2CCN1CCOCC1,inactive,inactive
O=C(Nc1ccc(S(=O)(=O)Nc2nccs2)cc1)c1cc(-c2ccccc2)nc2ccccc12,inactive,inactive
Cc1ccnc(NC(=S)NCCN(C)c2cccc(C(F)(F)F)c2)c1,inactive,inactive
O=C(NCc1ccc(F)cc1)n1c(-c2ccccc2)c(P(=S)(c2ccccc2)c2ccccc2)c2ccccc21,inactive,inactive
CC(C)Oc1cccc(-c2csc(N3CCC(C(N)=O)CC3)n2)c1,inactive,inactive
CC(C)(C)OC(=O)Cc1nnc(C(C(=O)OCc2ccccc2)c2ccccc2)o1 (configuration not stated),inactive,inactive
CN(C(=O)Nc1ccc2ccccc2c1)c1nnc(-c2ccncc2)s1,inactive,inactive
CC(C)(C)N[S+](=O)([O-])c1cccc(-c2nnc(SCC(=O)Nc3ccc(C(=O)O)cc3)n2-c2ccccc2)c1,inactive,inactive
Cc1ccc(OCCn2c(CCNC(=O)c3cccc4ccccc34)nc3ccccc32)cc1,inactive,inactive
O=c1c2ccc(C(F)(F)F)cc2nc2sc(Nc3ccc4c(c3)CCC4)nn12,inactive,inactive

SMILES,Potency [1],Potency [2]
O=C(Nc1cc(C(F)(F)F)ccc1Cl)[C@H](O)CCc1ccccc1,inactive,inactive
Nc1nc2c(c(N3CC[C@@H](N)C3)n1)CCCc1ccccc1-2,inactive,inactive
O=C(Nc1nc(-c2ccccc2)cs1)c1ccccc1[N+](=O)[O-],inactive,inactive
O=C1Cc2cc(S(=O)(=O)N3CCN(c4ccc(CO)cc4)CC3)ccc2N1,inactive,inactive
Cc1ccc(S(=O)(=O)N(C)c2ccccc2C(=O)Nc2nc(-c3ccccc3)cs2)cc1,inactive,inactive
COc1ccc(C2Nc3ccccc3C(=O)N2Cc2ccc(C(F)(F)F)o2)cc1COc1c(C)cccc1C (configuration not stated),inactive,inactive
Cc1cnc(-c2ccccc2C(C)C)nc1NCc1ccc(-c2cccnc2)cc1,inactive,inactive
COc1ccnc(NC(=S)N2CCN(c3ccc4ccccc4n3)CC2)c1,inactive,inactive
COc1ccc2nc(-c3ccc(F)cc3Cl)sc2c1,inactive,inactive
O=C(Nc1ccc(S(=O)(=O)Nc2nccs2)cc1)c1ccnc(-c2ccccc2)c1,inactive,inactive
COc1ccccc1C(=O)NCCc1nc2ccccc2n1CCOc1ccc(C)cc1,inactive,inactive
O=C(Nc1ccccc1)C1CCN(c2nc(-c3ccc(Br)cc3)cs2)CC1,inactive,inactive
FC(F)(F)c1ccccc1-c1nc(NCc2ccc(-c3cccc(Cl)c3)cc2)c2ccccc2n1,inactive,inactive
Cc1cc(NS(=O)(=O)c2ccc(C(=O)NCc3ccc(Cl)c(Cl)c3)cc2)no1,inactive,inactive
Cc1cc(N[S+](=O)([O-])c2ccc(NC(=O)Cc3ccc4c(c3)OCCO4)cc2)no1,inactive,inactive
Nc1ccc(-c2ccc(NC(=O)c3cccs3)cn2)cc1,inactive,inactive
COc1ccc(C2=Nn3c(nnc3-c3ccccc3F)SC2)cc1OC1CCOC1 (configuration not stated),inactive,inactive
Nc1ncnc2c1nc(N)n2[C@@H]1O[C@H](CO)[C@@H](O)[C@H]1O,inactive,inactive
CCOc1ccc(CCNC(=O)c2cc3ccccc3n2Cc2ccc(Cl)c(F)c2)cc1OCC,inactive,inactive
Cn1nnnc1Sc1ncnc2scc(-c3ccccc3S(C)(=O)=O)c12,inactive,inactive

# Source: PubChem BioAssay (NCATS)
